# AMA1 RON2 block – disrupts binding of P. falciparum AMA1 to RON2. AlphaScreen AMA1-biotinylated RON2 peptide binding. Potency, µM (series often up to 58.2 µM), without a hit: top-dose activity change, negative = inhibition, usual class: inhibitors. actives 0.2% (n = 360,000). AID 720542;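 note: 0% = vehicle wells and -100% = peptide control; nearly all actives have a fitted effect of over 45% in size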
#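 AMA1 (3D7) with his tag at 25 nM final met compounds first, then biotinylated RON2 peptide at 25 nM; detection used donor plus acceptor beads, 10 µg/mL apiece, read by AlphaScreen after 30 min at room temperature.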
# HCV inhibitor – inhibitors of hepatitis C virus infection; Huh7.5.1 HCVcc-Cre infection, luciferase reporter, 44 h; actives 3.4% (n = 340,000); Potency, µM (top dose mostly 41.8 µM), for the others: at the top dose activity change, negative = inhibition, hits mostly inhibitors; note: % is set by controls: 0 for no effect and ±100 for the full control effect
#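 Infectious HCVcc-Cre (~0.5 moi) was added to cells just after compound, with cells seeded 4 h earlier at 1,000 per well. Luciferase activity after 44 h culture reported infection; substrate was incubated 15 min at room temperature before reading.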
# SARS PLP yeast – SARS-CoV PLP inhibition in yeast; S. cerevisiae expressing SARS-CoV PLpro, growth rescue; Potency, µM (series often up to 32.9 µM), inactives show at the top dose activity, positive = growth rescue, usual class: activators; actives 0.19% (n = 330,000); AID 485353; calls by dose curve; note: 0% is about no effect; nearly all actives have a fitted effect of over 55% in size
# Pf growth 48h – P. falciparum growth inhibition at 48 hours (one generation) | P. falciparum luciferase growth in erythrocytes, 48 h | actives 5.9% (n = 310,000) | Potency, µM (series often up to 28.7 µM), for inactives: top-dose activity change, negative = inhibition, usual class: inhibitors; note: % is set by controls: 0 for no effect and ±100 for the full control effect
#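 Erythrocytes infected with P. falciparum carrying an integrated firefly luciferase reporter (2% hematocrit, 0.1% parasitemia final) were exposed to compounds in RPMI 1640 with 0.5% Albumax at 37 C, 5% CO2. Growth inhibition was scored as reduced luminescence.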
# NS1 inh – inhibitors of influenza NS1 protein function. Potency, µM (titrated, usually from 46.1 µM), inactives show top-dose activity, positive = more growth. actives 0.4% (n = 270,000); calls by dose curve; note: actives are rising curves; nearly all actives have a fitted effect of over 50% in size
#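 A cell-based growth assay was used: compounds that relieve NS1-induced slow growth of budding yeast raise OD600. Assay medium was yeast nitrogen base with ammonium sulphate and -URA supplement, pH 6.0, with 2% galactose.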
# Pf growth 96h – P. falciparum growth inhibition at 96 hour, primary screen for plastid delayed-death inhibitors; P. falciparum luciferase reporter growth, 96 h; actives 6.9% (n = 320,000); Potency, µM (doses to about 28.7 µM), for inactives: at the highest dose activity change, negative = inhibition, hits mostly inhibitors; note: % is set by controls: 0 for no effect and ±100 for the full control effect
#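 Plates of compound plus infected erythrocytes (2% hematocrit, 0.05% parasitemia final) incubate 96 hours, 37 C, 5% CO2. Detection reagent added; reduced luminescence from the parasites' luciferase reporter flags inhibition.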
# * marks the source's active call; other numbers are inactive results; ? = inconclusive; / = no result shown; [ ] = dose if it differs, or a comment. Only some compounds are listed: those with a hit (about 12% of all), similar ones and a draw of the others. Unless noted, calls come from the whole dose curve; as a rule, active = well fitted curve in the direction sought with a large enough effect; inconclusive = small, poorly fitted or top-dose-only effect, or another doubt; inactive = no such curve, though single readings can be large; an effect the other way counts as inactive or inconclusive. Potency is the fitted concentration of half-maximal effect.
SMILES,AMA1 RON2 block,HCV inhibitor,SARS PLP yeast,Pf growth 48h,NS1 inh,Pf growth 96h
COc1ccc(C2CC(c3cccs3)=NN2S(C)(=O)=O)cc1 (configuration not stated),21%,7%,0%,68%,7%,49%
Cc1cc(C)c(-c2csc(NC(=O)/C=C/c3cccs3)n2)c(C)c1,-1%[2.32 µM],10µM*,-11%,-20%,10%,12µM*
Cc1ccc(S(=O)(=O)NCC(=O)NCC(=O)N(C)Cc2ccc3ccccc3c2)cc1C,0%,10µM*,16%,-23%,-1%,-15%
CCCCCn1c(=O)[nH]c2cc(C(=O)NC3CCN(Cc4ccccc4)CC3)ccc2c1=O,8%,13%,/,/,/,/
COC(=O)c1ccccc1NC(=S)N(Cc1ccc2c(c1)OCO2)Cc1cc2ccc(OC)cc2[nH]c1=O,-5%,?,3%,9.3µM*,?,34%
COc1ccc(/C=N/NC(=O)c2cnccn2)cc1O,2%,13%,-3%,90%,7%,-13%
COc1ccc(OC)c2sc(NC(=O)C3CC3)nc12,9%,?,2%,/,-33%,-24%
O=C(O)CCSc1nc2ccccc2n1Cc1ccccc1,-6%,12%,3%,-9%,14%,2.9µM*
CCc1ccc(CN2CCC(C(=O)Nc3ccc(-n4nc(C)cc4C)cc3)CC2)o1,-5%,?,1%,6.6µM*,3%,?
O=C(Nc1ccccc1C(F)(F)F)c1cc(-c2ccccc2O)on1,-2%,4%,0%,1µM*,0%,0.47µM*
O=C(NC(=S)NC1CCCC1)c1ccccc1Br,15%,2%,28%,-21%,?,?
Cc1nnc2n(C3CCCCC3)c(=O)c3c4c(sc3n12)CCC4,/,/,-4%,-2%,-2%,3.3µM*
COC(=O)c1cn(-c2ccccc2)nc1-c1ccncc1,-5%,0%,-4%,-5%,-4%,-1%
CC(C)Cn1c(=O)c(CCC(=O)Nc2ccc(N3CCOCC3)cc2)nc2cc(Cl)ccc21,1%,?,5%,?,1%,20%
CCOc1ccc2[nH]c3c(NCCN(C)C)ncnc3c2c1,/,/,5%,2.3µM*,-2%,2.1µM*
CN(C)c1cccc(/C=C(\C#N)c2ccccc2)c1,-26%,11µM*,-6%,237%,-13%,193%
CN1/C(=C\C=N\NC(=O)c2cccnc2)C(C)(C)c2ccccc21,103%,3%,0%,0.59µM*,8%,?
O=[N+]([O-])c1ccc(O)c(/C=N/Nc2ccccn2)c1,44%[11.6 µM],2.5µM*,?,2.9µM*,-28%,?
O=C(c1cc(S(=O)(=O)N2CCCCC2)ccc1F)N1CCCCC1,3%,10%,6%,2.3µM*,-4%,?
COCC(C)OC(=O)C(C#N)c1nc2ccccc2nc1N1CCN(Cc2ccccc2)CC1 (configuration not stated),-4%,5%,3%,/,-23%,?
CCOc1ccc(S(=O)(=O)N2CCCC(C(=O)N3CCCC3)C2)cc1 (configuration not stated),-4%,22%,-1%,-5%,-19%,99%
CCc1nc(Nc2ccc(N3CCN(C(C)=O)CC3)cc2)c2oc3ccccc3c2n1,-12%,-21%,-6%,10µM*,-42%,32%
O=C(Nc1cccnc1Cl)c1cc([N+](=O)[O-])ccc1Cl,14%,-16%,5%,-23%,/,?
O=C(c1ccc(C(F)(F)F)cc1)C1CCCN(C(=O)CN2CCCC2=O)C1 (configuration not stated),2%,23%,-3%,-2%,3%,14%
O=C(Nc1ccccc1F)Nc1ccccc1OC(F)F,10%,2%,-4%,27%,-72%,31%
SMILES,AMA1 RON2 block,HCV inhibitor,SARS PLP yeast,Pf growth 48h,NS1 inh,Pf growth 96h
COCCNC(=O)C(c1ccc(C)o1)N(Cc1ccc(OC)cc1)C(=O)Cn1nnc2ccccc21 (configuration not stated),?,15%,5%,/,-5%,?
N#Cc1cccc(NC(=O)c2cc(C3CCCCN3C(=O)c3cccs3)on2)c1 (configuration not stated),0%,/,/,/,/,/
COc1cccc(CN(C)C(=O)c2cc(-c3cccs3)nc3ccccc23)c1,-14%,?,-2%,?,-62%,?
Cc1cc(S(=O)(=O)N2CCCCC2CCNC(=O)C(=O)NC2CC2)ccc1F (configuration not stated),7%,-1%,-2%,-16%,/,?
COc1ccc(NC(=S)Nc2cccnc2)c(OC)c1,-3%,6%,-1%,14%,/,15µM*
COc1ccc2oc(C(=O)NCc3ccccc3CN3CCCC3)c(C)c2c1,5%,?,1%,12µM*,/,?
COc1ccc(NC(=S)NCCc2c(C)[nH]c3ccc(OC)cc23)cc1,-18%,-22%,2%,?,/,-1%
CCCCOc1ccc(-c2nnc(-c3cc[n+](C)cc3)o2)cc1,-11%,12%,-1%,0.41µM*,4%,-6%
COc1ccc(/C=C/c2onc(C)c2S(=O)(=O)N2CCC(C(=O)N3CCCCCC3)CC2)cc1,-8%,?,6%,4.1µM*,14%,?
CC(C)(C)NC(=O)CCN(/N=C/c1ccncc1)C1=NS(=O)(=O)c2ccccc21,3%,-9%,7%,?,1%,-4%
Cc1cc(C)n(CCO)c(=O)n1,0%,10%,9%,9%,-5%,2.3µM*
CC(OC(=O)c1nc(Cl)ccc1Cl)C(=O)Nc1ccc2c(c1)OCCO2 (configuration not stated),4%,7%,7%,?,/,23%
Cc1nc2c(O)c3c(c(O)c2nc1C)C1C=CC3CC1,29%,7.9µM*,/,/,/,/
O=C(Cn1c(=O)c(=O)n(Cc2ccccc2)c2ccc(Cl)cc21)Nc1cccc(F)c1,6%,?,-1%,2%,-7%,13µM*
CN1CCN(C(=O)CCCN2C(=O)/C(=C/c3ccccc3)SC2=S)CC1,-8%,-10%,1%,?,-14%,?
Oc1c(Br)cc(Br)cc1/C=N/Nc1ccc(Cl)nn1,0%,8%,-7%,?,-1%,?
O=C(NC1CCN(Cc2ccccc2)CC1)c1ccc2c(c1)[nH]c(=O)n2Cc1ccc(F)cc1,2%,2.5µM*,0%,-4%,0%,74%

# Compound activity (PubChem)
